Assay results as given in PubChem BioAssay (NCATS).
Where “and” joins values, the source holds several entries; their conditions need not be identical. Equal values may be shown once. Results filed as inconclusive are left out. Calls of active or inactive are those of the source. Unless noted, calls follow the shape of the dose curve; as a rule, active = well fitted curve in the direction sought with a large enough effect; inconclusive = small, poorly fitted or top-dose-only effect, or another doubt; inactive = no such curve, though single readings can be large; an effect the other way counts as inactive or inconclusive.

Legend:
[1] = Cell Viability - HepG2 (AID 433; calls by dose curve;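 also: potency is read from the fitted curve at half-maximal effect; cells exposed to compound for 40 hours; potency for ATP loss meaning cytotoxicity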); settings: qHTS
Summary of the method: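 Cytotoxicity read as ATP loss (CellTiter-Glo luminescence) after 40 hr compound exposure of HepG2, 1500 cells/well, 37 °C. AC50 by Hill equation; 0% set by DMSO, 100% inhibition by 100 uM tamoxifen.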

[2] = Cell Viability - Renal Proximal Tubule (AID 545); settings: renal proximal tubule cells viability; series mostly up to 91.7 µM;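 also: cells exposed to compound for 40 hours; 0% = DMSO only and -100% = 100 µM tamoxifen; nearly all actives have a fitted effect of over 40% in size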
Summary of the method: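 Viability taken as intracellular ATP (CellTiter-Glo luminescence) after 40 hr, 37 °C compound treatment of primary proximal tubule cells from rat kidney, 1000 cells/well; Hill-equation fits of qHTS concentration-response data gave AC50.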

[3] = Cellular Toxicity (caspase-3) HUV-EC-C (AID 656); settings: HUV-EC-C cells, caspase-3 activation (apoptosis), vehicle = 0, 100 µM tamoxifen = 100%; series mostly up to 92.2 µM;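 also: 0% = DMSO basal and 100% = 100 µM tamoxifen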
Summary of the method: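 Luminescent Caspase-Glo 3/7 readout after 16 h, 37 °C compound exposure of HUV-EC-C endothelial cells, 1000 per well, complete medium. AC50 derived by Hill fitting, with DMSO as baseline and 100 uM tamoxifen as full activation.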

[4] = Cellular Toxicity (caspase-3) SHSY5Y (AID 657); settings: SH-SY5Y caspase-3 activation, DMSO zero, 10 µM staurosporine = 100%; series mostly up to 91.7 µM
Summary of the method: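 Luminescent Caspase-Glo 3/7 read-out, 1 hr room temperature, follows 16 hours of compound treatment of SH-SY5Y cells at 37 °C. Normalization: DMSO basal, 10 uM staurosporine as 100%; AC50 values from Hill-equation concentration-response fits.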

[5] = Cellular Toxicity (caspase-3) MRC-5 (AID 659); settings: MRC-5 cells, luminescence, normalized: DMSO 0%, 10 µM staurosporine 100%; series mostly up to 91.7 µM
Summary of the method: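 MRC-5 fibroblasts, 1500/well; 16 h cpd, 37 °C; Caspase-Glo 3/7, 1 h RT; lumi read. Norm: DMSO = 0%, 10 uM staurosporine = 100%. Hill-fit AC50 from qHTS conc-response.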

[6] = target: Cytochrome P450 3A4 (Homo sapiens) (UniProt P08684); experiment: qHTS Assay for Inhibitors and Substrates of Cytochrome P450 3A4 (AID 884); settings: recombinant CYP3A4, Luciferin-PPXE luminescence; series mostly up to 57.1 µM; also: % is scaled to controls: 0 for no effect and ±100 for the full control effect; nearly all actives have a fitted effect of over 50% in size
Cytochrome P450 3A4 (Homo sapiens), sequence (P08684 whole entry, looked up): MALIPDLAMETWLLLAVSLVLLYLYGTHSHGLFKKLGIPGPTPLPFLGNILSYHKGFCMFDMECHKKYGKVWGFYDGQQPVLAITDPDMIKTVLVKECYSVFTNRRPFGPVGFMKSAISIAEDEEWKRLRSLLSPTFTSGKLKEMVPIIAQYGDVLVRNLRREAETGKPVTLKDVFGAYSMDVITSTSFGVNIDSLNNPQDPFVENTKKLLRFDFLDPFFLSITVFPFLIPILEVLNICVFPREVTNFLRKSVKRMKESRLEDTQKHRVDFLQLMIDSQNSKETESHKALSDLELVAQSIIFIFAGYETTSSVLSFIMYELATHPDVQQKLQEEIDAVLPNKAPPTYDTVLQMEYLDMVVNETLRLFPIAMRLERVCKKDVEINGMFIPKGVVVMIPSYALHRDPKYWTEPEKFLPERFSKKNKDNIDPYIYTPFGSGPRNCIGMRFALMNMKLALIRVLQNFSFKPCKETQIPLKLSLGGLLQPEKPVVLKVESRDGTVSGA
Summary of the method: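 Luminescent readout of luciferin produced by CYP3A4 (20 nM) dealkylation of Luciferin-PPXE, 25 uM (its KM). NADPH-driven reaction ran 60 min at RT after 10 min compound preincubation; data scaled to 57 uM ketoconazole as 100% inhibition.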

[7] = MultiTox-Fluor Cytotoxicity Assay - LYMP1-002 - Live Cells (AID 955); settings: LYMP1-002 lymphoblastoid live-cell protease fluorescence viability; series mostly up to 46.1 µM; also: % is scaled to controls: 0 for no effect and ±100 for the full control effect
Summary of the method: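 Cells were seeded at 2500 per well and incubated 5 hr. Compounds were then added for 16 hr at 37 C, followed by MultiTox-Fluor reagent for 60 min at room temperature and fluorescence reading of viable-cell protease signal.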

[8] = Cell Viability - LYMP1-003 - Assay at 24 hr (AID 963); settings: LYMP1-003 lymphoblastoid cell viability; series mostly up to 92.2 µM;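 also: plate controls were DMSO only for no effect and tetraoctylammonium bromide positive control for full effect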
Summary of the method: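 Cytotoxicity is scored as a concentration-dependent fall in ATP-linked luciferase signal in human lymphoblastoid LYMP1-003 cells treated 24 hr at 37 C in complete culture medium.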

[9] = Cell Viability - LYMP2-004 (AID 966); settings: LYMP2-004 lymphoblastoid cell viability, qHTS; series mostly up to 92.2 µM;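 also: plate controls were DMSO only for no effect and tetraoctylammonium bromide control for full effect; nearly all actives have a fitted effect of over 65% in size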
Summary of the method: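 qHTS cytotoxicity: human lymphoblastoid line, 24 hr compound treatment, 37 C, complete medium. Viability read as cellular ATP via luciferase luminescence; tetraoctylammonium bromide served as positive control.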

[10] = Cell Viability - LYMP2-009 (AID 968); settings: LYMP2-009 lymphoblastoid cell viability; series mostly up to 92.2 µM; also: nearly all actives have a fitted effect of over 55% in size; also: potency is read from the fitted curve at half-maximal effect
[11] = Cell Viability - LYMP2-017 (AID 972); settings: LYMP2-017 lymphoblastoid cell viability; series mostly up to 92.2 µM; also: nearly all actives have a fitted effect of over 55% in size; also: potency is read from the fitted curve at half-maximal effect
Summary of the method: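 Cytotoxicity is scored as a concentration-dependent drop in cellular ATP in a human lymphoblastoid line after 24 hr treatment at 37 C. Values are AC50s from Hill-equation modelling.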

[12] = Cell Viability - LYMP2-025 (AID 976); settings: LYMP2-025 lymphoblastoid cell viability; series mostly up to 92.2 µM;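 also: plate controls were DMSO only for no effect and tetraoctylammonium bromide control for full effect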
Summary of the method: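 Acute cytotoxicity is scored as a concentration-dependent fall in intracellular ATP, measured by luciferase luminescence, in human lymphoblastoid LYMP2-025 cells exposed to compound for 24 hours at 37 C. AC50 values come from standard Hill fits.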

[13] = Cell Viability - LYMP2-012 (AID 982); settings: LYMP2-012 lymphoblastoid cell viability qHTS; series mostly up to 92.2 µM;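 also: cellular ATP by luciferase luminescence where a drop means cytotoxicity; cells exposed to compound for one day before reading; nearly all actives have a fitted effect of over 55% in size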; also: potency is read from the fitted curve at half-maximal effect
[14] = Cell Viability - LYMP2-016 (AID 984); settings: LYMP2-016 lymphoblastoid cell viability, qHTS; series mostly up to 92.2 µM; also: % is scaled to controls: 0 for no effect and ±100 for the full control effect; nearly all actives have a fitted effect of over 55% in size
Summary of the method: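 Cytotoxicity was scored by luminescent ATP content (CellTiter-Glo) after 24 h compound exposure at 37 C of a human lymphoblastoid line at 2500 cells/well. Concentration-response data were fitted to the Hill equation for AC50.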

[15] = Cell Viability - LYMP1-002 - Assay at 40 hr (AID 994); settings: LYMP1-002 lymphoblastoid cell viability; series mostly up to 92.2 µM;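 also: 0% = DMSO only and full inhibition = 92 µM tetraoctylammonium bromide; nearly all actives have a fitted effect of over 60% in size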
Summary of the method: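 Cells are plated at 2500 per well and rested 5 hr at 37 C. Compounds are added and incubated 40 hr at 37 C. CellTiter-Glo reagent is added for 30 min at room temperature before luminescence is read.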

[16] = qHTS Assay for Identification of Small Molecule Inducers of Hypoxia Response (AID 2120; active = well fitted curve in the direction sought with a large enough effect in the signal ratio, with a control signal flat, not every such curve was filed as active; the % refers to the signal ratio; also: 0% is about no effect); settings: hypoxia response reporter cells, beta-lactamase ratio readout; series mostly up to 104 µM
Summary of the method: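 Cell-based qHTS for reporter induction: hypoxia response element controlled beta-lactamase in ME-180 cells. Compounds incubated 17 h at 37 degrees C; activity from blue/green (460/530 nm) ratio, inducers ranked by AC50.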

[17] = qHTS assay for small molecule antagonists of retinoid X receptor alpha signaling (AID 588546); settings: HEK293T RXRa-UAS-bla, beta-lactamase ratio, antagonist mode; measured here: W530 green channel, cytotoxicity proxy;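 also: cells stimulated with 9-cis-retinoic acid as agonist; % is scaled to controls: 0 for no effect and ±100 for the full control effect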
Summary of the method: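 Beta-lactamase reporter inhibition, read as CCF4 fluorescence ratio (ex 405, em 460/530 nm) after 2 h at RT. HEK293T UAS-bla cells, 2500/well, were stimulated with 9-cis-RA at 500 or 100 nM final alongside test compound for 18 h at 37 C.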

[18] = qHTS assay for environmental chemicals that activate the Aryl hydrocarbon Receptor (AhR) signaling pathway (AID 651777); settings: 1A2-DRE human hepatoma cells, luciferase, 24 h; activation: stronger effect = higher value; also: nearly all actives have a fitted effect of over 15% in size; also: potency is read from the fitted curve at half-maximal effect; as to activation: % of control where 0% means no effect
Summary of the method: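 Luminescence (One-Glo, 30 min, room temperature) reports AhR-driven luciferase in stably transfected human hepatoma cells bearing DRE and CYP1A2 promoter. Cells (1,200/well) were treated with compound for 24 hr at 37 C in qHTS format.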

[19] = target: Peroxisome proliferator-activated receptor alpha (Homo sapiens) (UniProt Q07869); experiment: qHTS assay for small molecule agonists of the peroxisome proliferator-activated receptor alpha (PPARalpha) signaling pathway (AID 651778); settings: PathHunter PPARalpha complementation, chemiluminescence, 6 h; stronger effect = higher value; also: % of control where 0% means no effect
Peroxisome proliferator-activated receptor alpha (Homo sapiens), sequence (Q07869 whole entry, looked up, the tested form may be a part): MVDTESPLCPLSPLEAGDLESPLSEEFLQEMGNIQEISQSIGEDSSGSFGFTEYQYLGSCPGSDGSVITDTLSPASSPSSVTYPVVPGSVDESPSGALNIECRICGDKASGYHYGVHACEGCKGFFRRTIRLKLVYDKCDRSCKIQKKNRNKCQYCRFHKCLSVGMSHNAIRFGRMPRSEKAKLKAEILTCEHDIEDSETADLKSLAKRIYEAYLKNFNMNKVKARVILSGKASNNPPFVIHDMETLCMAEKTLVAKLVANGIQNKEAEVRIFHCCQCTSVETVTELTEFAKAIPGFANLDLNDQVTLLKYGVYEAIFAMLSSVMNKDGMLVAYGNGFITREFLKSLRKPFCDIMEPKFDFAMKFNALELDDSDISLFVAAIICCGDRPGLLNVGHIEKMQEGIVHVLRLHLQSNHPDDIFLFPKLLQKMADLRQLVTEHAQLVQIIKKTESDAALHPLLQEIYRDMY
Summary of the method: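 Enzyme-fragment complementation assay in which ligand-bound PPARalpha translocates and forms an active enzyme that generates chemiluminescence. Cells were plated overnight, exposed to compound for 6 hr at 37 C, and then given detection reagent for 60 min at room temperature.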

[20] = qHTS assay for small molecule agonists of the antioxidant response element (ARE) signaling pathway measured by Nrf2-dependant transcriptional activity - cell viability counter screen (AID 720653; active = well fitted curve in the direction sought with a large enough effect in the repeat runs; an effect the other way counts as inactive or inconclusive; also: % is scaled to controls: 0 for no effect and ±100 for the full control effect); settings: ARE-bla HepG2 viability, CellTiter-Glo ATP luminescence, 16 h; stronger effect = lower value
Summary of the method: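 ARE-bla HepG2 cells treated with compounds for 16 h at 37C; this counter screen measures viability as intracellular ATP by CellTiter-Glo luminescence after 30 min at room temperature.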

CCN(CC)CCO
3.45%: max response [17]
inactive: Potency [1] > 92 µM | outcome [2] | outcome [3] | outcome [4] | outcome [5] | Potency [6] | outcome [7] | outcome [8] | Potency [9] | Potency [10] | Potency [11] | Potency [12] | Potency [13] | Potency [14] | Potency [15] | Potency [16] | activation [18] 3.62% | max response [19] -3.44% | max response [20] -6.79%

Nc1cccc2ccccc12
active: Potency [18] 44.7 µM
-8.8%: max response [17]
inactive: Potency [1] > 92 µM | outcome [2] | outcome [3] | outcome [4] | outcome [5] | outcome [7] | outcome [8] | Potency [9] | Potency [12] | Potency [13] | Potency [14] | Potency [15] | Potency [16] | max response [19] -2.99% | max response [20] -19.6%

C=CC(=O)OC
-10.6%: max response [17]
inactive: Potency [1] > 92 µM | outcome [2] | outcome [3] | outcome [4] | outcome [5] | Potency [6] | outcome [7] | outcome [8] | Potency [9] | Potency [10] | Potency [11] | Potency [12] | Potency [13] | Potency [14] | Potency [15] | Potency [16] | activation [18] 1.42% | max response [19] -1.74% | max response [20] 8.65%

Clc1ccc(C(c2ccccc2Cl)C(Cl)(Cl)Cl)cc1 (stereo not drawn)
5.48%: max response [17]
inactive: Potency [1] > 92 µM | outcome [2] | outcome [3] | outcome [4] | outcome [5] | Potency [6] | outcome [7] | outcome [8] | Potency [9] | Potency [10] | Potency [11] | Potency [12] | Potency [14] | Potency [15] | Potency [16] | activation [18] -0.21% and -0.331% | max response [19] 3.12% | max response [20] -11.9% and 2.81%

Clc1ccc(C(Cl)(Cl)Cl)cc1Cl
inactive: Potency [1] > 92 µM | outcome [2] | outcome [3] | outcome [4] | outcome [5] | Potency [6] | outcome [7] | outcome [8] | Potency [9] | Potency [10] | Potency [11] | Potency [13] | Potency [14] | Potency [15] | Potency [16] | activation [18] -0.831% | max response [19] 1.82% | max response [20] -18%
-6.09%: max response [17]

BrCC(Br)(Br)Br
inactive: Potency [1] > 92 µM | outcome [2] | outcome [3] | outcome [4] | outcome [5] | Potency [6] | outcome [7] | outcome [8] | Potency [9] | Potency [15] | Potency [16] | activation [18] 1.69% | max response [19] -5.78%
2.45%: max response [17]
active: Potency [10] 31.6 µM | Potency [11] 15.8 µM | Potency [13] 12.6 µM

Oc1cc(Cl)c(Cl)c(Cl)c1Cl
inactive: outcome [3] | outcome [4] | outcome [5] | outcome [7] | outcome [8] | Potency [9] | Potency [12] | Potency [14] | Potency [15] | Potency [16] | activation [18] 4.37% | max response [19] 0.278%
active: Potency [1] 53.3 µM

O=C(O)CBr
-7.96%: max response [17]
inactive: Potency [1] > 92 µM | outcome [2] | outcome [3] | outcome [4] | outcome [5] | Potency [6] | outcome [7] | outcome [8] | Potency [9] | Potency [10] | Potency [11] | Potency [12] | Potency [13] | Potency [14] | Potency [15] | Potency [16] | activation [18] -0.817% | max response [19] 2.06% | max response [20] 9.96%

O=C(O)C(Br)Br
inactive: Potency [1] > 92 µM | outcome [2] | outcome [3] | outcome [4] | outcome [5] | Potency [6] | outcome [7] | outcome [8] | Potency [9] | Potency [10] | Potency [11] | Potency [12] | Potency [13] | Potency [14] | Potency [15] | Potency [16] | max response [19] 14.7% | max response [20] -17.6%
-1.6%: max response [17]

CCOC(=O)CC(SP(=O)(OC)OC)C(=O)OCC (stereo not drawn)
inactive: Potency [1] > 92 µM | outcome [2] | outcome [3] | outcome [4] | outcome [5] | outcome [7] | outcome [8] | Potency [9] | Potency [10] | Potency [11] | Potency [12] | Potency [13] | Potency [14] | Potency [15] | Potency [16] | activation [18] 1.9% and 4.95% | max response [19] -2.03% and -3.38% | max response [20] 0.403% and 18.9%
7.78% and 5.62%: max response [17]
